PubChem BioAssay AID602441 (National Center for Advancing Translational Sciences (NCATS), 2012)
Out of some 1,300 compounds screened, fewer than 10 were called active. Another 9% or so got no clear call; they are omitted. Calls follow the shape of the dose curve; as a rule, active = well fitted curve in the direction sought with a large enough effect; inconclusive = small, poorly fitted or top-dose-only effect, or another doubt; inactive = no such curve, though single readings can be large or run the other way. The list is a sample of the results. A call without a number means that no potency is given here.

Assay: qHTS for antagonists of the Thyroid Stimulation Hormone Receptor: Hit Validation in Parental Cell Line
Conditions: parental HEK293 cells lacking TSHR, counter-screen; series mostly up to 56.9 µM
Text: The thyroid-stimulating hormone receptor (TSHR) is a member of the 7 trans-membrane-spanning receptor (7TMR) family of cell surface receptors. TSHR-mediated hyperthyroidism is important in thyroid pathology. The development of small molecule antagonists of TSHR may lead to therapeutic approaches for TSHR-mediated hyperthyroidism caused by constitutively activating mutations or stimulating auto-antibodies associated with Graves' disease. Graves' disease is the leading cause of hyperthyroidism and is caused by autoantibodies that stimulate TSHR (TsAbs) causing thyroid growth and unregulated overproduction of thyroid hormones and existing treatments have liabilities (agranulocytosis). In addition, TSHRs are known to be expressed in multiple extrathyroidal tissues including bone, brain, kidney, testis, fat and cells of the immune system but the role of the TSHR in these tissues is not clear. Therefore, TSHR antagonists/inverse agonists could be used as probes of extrathyroidal TSHR function. Finally, TSHR inverse agonists, which are a subclass of antagonists that inhibit agonist-independent (or basal or constitutive) TSHR signaling, could be used to inhibit TSH-independent signaling in patients with recurrent or metastatic thyroid cancer who are receiving thyroid hormone to suppress TSH.
In collaboration between scientist from the NCGC and the NIDDK, a miniaturized HTRF high-throughput screen was developed. It's a cell based assay, where an anti cAMP antibody contains a fluorescent cryptate tag (excitation 337 nm; emission 620 nm) and the acceptor is cAMP-d2 (excitation 620 nm; emission 665 nm). When antibody and cAMP-d2 interact and are excited by a 337 nm light, a FRET occurs resulting in emission at 665 nm. The assay is competition between cAMP-d2 and cAMP (from the cell lysate). The homogeneous protocol allows for one step dispense after stimulation that is automation friendly. This is a hit validation assay in a counterscreen using parental HEK 293 cells lines.
NIH Chemical Genomics Center [NCGC]
NIH Molecular Libraries Probe Centers Network [MLPCN]
Assay Provider: Marvin Gershengorn, NIDDK
An anti cAMP antibody contains a fluorescent cryptate tag (excitation 337 nm; emission 620 nm) and the acceptor is cAMP-d2 (excitation 620 nm; emission 665 nm). When antibody and cAMP-d2 interact and are excited by a 337 nm light, a FRET occurs resulting in emission at 665 nm. The assay is competition between cAMP-d2 and cAMP (from the cell lysate). The homogeneous protocol allows for one step dispense after stimulation that is automation friendly. This assay uses parental HEK-EM 293 cells
In the case of `CCCCOc1ccc(/C=N/Nc2cc(N3CCOCC3)nc(C)n2)cc1`, the Potency is reported as “inactive”. For `O=C(NCCc1ccccc1)C(=O)NCC1OCCCN1S(=O)(=O)c1cc(F)ccc1F` (stereo not drawn), the Potency was “inactive”. With `Cc1[nH]c2ccccc2c1/C=C/c1cc[n+](C)cc1` the Potency was “inactive”. With `Cc1ccc(C2(c3ccc(C)cc3)CC2C(=O)Nc2ccc([N+](=O)[O-])cc2O)cc1` (stereo not drawn) the Potency was “inactive”. For `O=C(CSc1nc(-c2ccc(Cl)cc2)cs1)Nc1cccc([N+](=O)[O-])c1`, the Potency was “inactive”. For `CCOC(=O)c1c(-c2ccccc2)csc1NC(=O)CSc1nnnn1C`, the Potency was “inactive”. With `O=C(Nc1nc(-c2cccs2)c(-c2cccs2)s1)C1CCCC1` the Potency was “inactive”. For `Cc1nn(-c2nc3ccccc3s2)c(N)c1-c1ccccc1`, the Potency was “inactive”. With `Cc1cc(NC(=O)CC(C)C)c(=O)n(Cc2cccc(F)c2)c1` the Potency was “inactive”. In the case of `Cc1ccc(OCc2cc(C(=O)NC3CCCCC3)no2)cn1`, the Potency is reported as “inactive”. In the case of `O=c1c2ccccc2nnn1CSc1nnc(-c2cccs2)n1Cc1ccccc1`, the Potency is reported as “inactive”. For `Cc1occc1-c1nnc(SCC(=O)Nc2nc(C(C)(C)C)cs2)o1`, the Potency was “inactive”. In the case of `O=C(Nc1ccc(Br)cc1)c1cccc(S(=O)(=O)Nc2cnc3ccccc3c2)c1`, the Potency is reported as “inactive”. With `C=CC(C)(C)c1c2occc2c(O)c2ccc(=O)oc12` the Potency was “inactive”. In the case of `CC(C)C(c1nnnn1Cc1ccco1)N1CCN(c2nc3ccccc3s2)CC1` (stereo not drawn), the Potency is reported as “inactive”. With `CCSC1=NSC2=NC(=O)/C(=C\c3coc4ccccc4c3=O)C(=N)N12` the Potency was “inactive”. In the case of `CCN(CC)S(=O)(=O)c1cccc(C(=O)/C=C2/N(C)c3ccccc3C2(C)C)c1`, the Potency is reported as “inactive”. For `Cc1c(Nc2cc(Cl)c3nonc3c2[N+](=O)[O-])c(=O)n(-c2ccccc2)n1C`, the Potency was “inactive”. With `COc1ccc(-c2nc(NC(=O)c3cc(C(C)(C)C)nn3C)sc2C)cc1` the Potency was “inactive”. For `CCOC(=O)c1c(NC(=O)/C=C/C(=O)O)sc(C)c1-c1ccc(F)cc1`, the Potency was “inactive”. For `CCCCCC/C(C)=C1/SC(=S)NC1=O`, the Potency was “inactive”. In the case of `CCCCc1c(C)nc2nc(SCc3ccc(Cl)cc3)[nH]n2c1=O`, the Potency is reported as “inactive”. In the case of `C=CCn1c(SCC(=O)c2cccs2)nc2sc(CC)cc2c1=O`, the Potency is reported as “inactive”. In the case of `Cc1ccc(OCCSc2ncccn2)c(C)c1`, the Potency is reported as “inactive”. With `Cc1cc(Br)ccc1OCC(=O)NC1CCCC1` the Potency was “inactive”. For `CCc1nnc(NC(=O)c2ccc(Cl)c(S(=O)(=O)N3CCc4ccccc43)c2)s1`, the Potency was “inactive”. In the case of `Cc1cccc(OCCCCc2c(C)n[nH]c2C)c1C`, the Potency is reported as “inactive”. With `COc1ccc(NC(=O)c2ccc(-c3ccccc3)cc2)cc1NS(=O)(=O)c1ccc(F)cc1` the Potency was “inactive”.
